According to PubChem BioAssay:
Activity calls are given as the source filed them.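 How the source made its calls, unless noted: active means inhibition at or above 50% at 10 µM; inactive means inhibition below 50%.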 Where a SMILES comes first, the peptide text is derived from it. [ ]: non-standard residue; d: D form. The star is where a group is joined. ξ: configuration not given here. Cbz = O=C(OCc1ccccc1)*; ξK = NCCCCC(N)C(=O)O

Legend:
[1] = inhibitors of TNFa-induced NFkB p65 translocation, primary screen, imaging, HUVEC, MLSMR starter and 10KST1 sets (AID 438;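 active means inhibition above 20% together with a positive visual image hit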;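 further: compound added about 3h40 before a 20 min TNFalpha stimulation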;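 on inhibition: signal is the nuclear over cytoplasmic p65 intensity ratio per well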); details: HUVEC TNFa-induced p65 nuclear translocation; cell count: measured here: nuclei count (cytotoxicity indicator), at 2.08 µM; inhibition: at 2 µM, stronger effect = higher value, 0% TNFa-plus-vehicle, 100% no-TNFa wells
[2] = inhibitors of mutant huntingtin aggregation, primary screen, imaging, exon1htt(103Q)mCFP cells, high-content imaging (AID 483;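 active means visual image review flags a hit and inhibition of aggregation exceeds 20%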;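 further: compound exposure lasted 3 days before fixation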;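 on nuclei count: percent of the per-plate median nuclei count of sample wells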); details: exon1htt(103Q)mCFP cell line, aggregate imaging, at 2 µM; inhibition of aggregation: stronger effect = higher value; nuclei count: measured here: cell count, toxicity
[3] = inhibitors of E-selectin induction by TNFa, primary screen, imaging, HUVEC, immunofluorescence, MLSMR starter and 10KST1 sets (AID 487;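 active means visually confirmed hit in the image check and inhibition above 20%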;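 on inhibition: signal is fraction of cell area covered by stained E-selectin grains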;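 on nuclei count: 100% = median nuclei count of all wells on the same plate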); details: HUVEC TNFalpha-induced E-selectin immunofluorescence imaging, at 2 µM; inhibition: stronger effect = higher value; nuclei count: measured here: cell number, toxicity
[4] = biological target: Voltage-gated potassium channel subunit beta-2 (Rattus norvegicus) (UniProt P62483); assay: KvBeta enzyme negative modulators, primary screen, biochemical, NADPH fluorescence (AID 622;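 active means fluorescence slope higher than the sample average by over 3 SD, cut at about -0.22 in these data, passing the limit was not always enough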;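 further: slope of raw intensity against log time taken from 70 to 1610 s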); details: recombinant KvBeta, 4-cyanobenzaldehyde reduction, at 10 µM, stronger effect = higher value
[5] = biological target: Voltage-gated potassium channel subunit beta-2 (Rattus norvegicus) (UniProt P62483); assay: KvBeta positive modulators, primary screen, biochemical, NADPH fluorescence (AID 623;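 active means NADPH fluorescence slope more negative than the mean of all samples by about 3 SD, 99.7% confidence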;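 further: fluorescence intensity change per second fitted from 20 to 320 s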); details: Recombinant KvBeta, NADPH fluorescence decrease slope, 10 min; at 10 µM; stronger effect = lower value
[6] = biological target: Alpha-2C adrenergic receptor (Homo sapiens) (UniProt P18825); assay: modulators of alpha2C/GIRK thallium flux, primary screen, cell-based, HEK293 alpha2C/GIRK1/2 (AID 624;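 active means fluorescence slope after compound addition differing from the mean of all screened samples at 99.7% confidence, in either direction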;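 further: slope of fluorescence ratio to pre-addition baseline per second over 15 to 24 s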); details: thallium flux BTC fluorescence, at 10 µM, actives lie on both sides
[7] = inhibitors of Sendai virus-induced IRF3 signaling, primary screen, TLR/RLR signaling modifier project, cell-based, Sendai virus stimulus, luciferase, 10K MLSCN set (AID 602276); details: HEK293 RL24 IRF3 luciferase reporter, at 10 µM, stronger effect = higher value;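 further: firefly luciferase from ISG56 promoter only with Renilla not read in this screen; 0% = Sendai virus plus DMSO and 100% = medium plus DMSO without virus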
[8] = inhibitors of poly I:C-induced TLR3 signaling, primary screen, cell-based, poly I:C stimulus, luciferase, 10K MLSCN set (AID 602277;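 active means inhibition of the reporter signal at or above 50%; inactive means inhibition below 50%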); details: HEK293-TLR3 RL24 IRF3 luciferase reporter, at 10 µM, stronger effect = higher value

Sequence of Alpha-2C adrenergic receptor (Homo sapiens) (P18825 whole entry, looked up): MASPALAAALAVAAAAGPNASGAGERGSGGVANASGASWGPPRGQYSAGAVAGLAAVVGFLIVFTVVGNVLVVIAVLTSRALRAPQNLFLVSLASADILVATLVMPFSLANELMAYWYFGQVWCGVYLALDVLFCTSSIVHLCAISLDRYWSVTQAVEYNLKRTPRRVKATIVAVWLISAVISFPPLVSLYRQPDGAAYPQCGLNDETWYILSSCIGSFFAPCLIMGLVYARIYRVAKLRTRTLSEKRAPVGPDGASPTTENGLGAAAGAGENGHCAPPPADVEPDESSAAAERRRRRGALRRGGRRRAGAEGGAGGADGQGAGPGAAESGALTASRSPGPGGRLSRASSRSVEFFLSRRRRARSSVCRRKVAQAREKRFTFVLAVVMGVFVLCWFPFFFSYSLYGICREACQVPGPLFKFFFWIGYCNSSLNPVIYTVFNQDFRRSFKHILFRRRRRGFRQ
Sequence of Voltage-gated potassium channel subunit beta-2 (Rattus norvegicus) (P62483 whole entry, looked up): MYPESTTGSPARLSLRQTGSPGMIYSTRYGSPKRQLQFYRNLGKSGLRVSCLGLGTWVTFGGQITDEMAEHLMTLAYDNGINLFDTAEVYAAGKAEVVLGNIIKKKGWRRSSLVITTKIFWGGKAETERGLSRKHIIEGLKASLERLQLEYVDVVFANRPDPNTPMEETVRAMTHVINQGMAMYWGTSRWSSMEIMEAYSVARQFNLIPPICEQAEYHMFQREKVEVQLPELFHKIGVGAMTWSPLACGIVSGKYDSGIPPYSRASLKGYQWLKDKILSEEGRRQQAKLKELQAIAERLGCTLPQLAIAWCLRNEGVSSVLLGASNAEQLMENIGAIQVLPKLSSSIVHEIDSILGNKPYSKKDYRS

SMILES	cell count [1]	inhibition [1]	inhibition of aggregation [2]	nuclei count [2] [%]	inhibition [3]	nuclei count [3] [%]	fluorescence slope [4]	NADPH fluorescence slope [5]	slope [6]	inhibition [7]	inhibition [8]
CCc1ccc(N2CC(C(=O)OCC(=O)Nc3cc(C)on3)CC2=O)cc1 (stereo unspecified)	465	5.3% (inactive)	-4.7% (inactive)	102	-6.8% (inactive)	92.3	-0.368 (inactive)	-2.5e-05 (inactive)	0.00565 (inactive)	5.09% (inactive)	20.1% (inactive)
CC(C)(O)C#Cc1ccc(C(=O)N2CCN(C(=O)c3ccco3)CC2)cc1	547	-7.8% (inactive)	-25.3% (inactive)	121	45.3% (inactive)	133	-0.51 (inactive)	-3.3e-05 (inactive)	0.00463 (inactive)	16.5% (inactive)	13.5% (inactive)
CC(C)(C)C(=O)/C=C(\N)c1ccccn1	404	-5% (inactive)	15.3% (inactive)	89.1	-33.9% (inactive)	108	-0.466 (inactive)	-5.5e-05 (inactive)	0.00639 (inactive)	-0.411% (inactive)	2.89% (inactive)
CCc1nnc2sc(-c3cc(-c4ccccc4)nc4ccccc34)nn12	267	5.4% (inactive)	7.4% (inactive)	87	3.3% (inactive)	90.4	-0.436 (inactive)	2.9e-06 (inactive)	0.00312 (inactive)	8.15% (inactive)	26.8% (inactive)
CC(C)OC(=O)CN1C(=O)C(C)(C)Oc2ccc(C(=O)NC3CC3)cc21	537	-6.7% (inactive)	18% (inactive)	104	-11.5% (inactive)	102	-0.496 (inactive)	-7.2e-05 (inactive)	0.00477 (inactive)	14.5% (inactive)	17.5% (inactive)
C=CCSc1n[nH]c(-c2ccc(OC)cc2)n1	244	17.3% (inactive)	-8.3% (inactive)	89.5	-73.2% (inactive)	103	-0.417 (inactive)	-9.3e-05 (inactive)	0.00611 (inactive)	-90.7% (inactive)	-168% (inactive)
COc1ccc(C(=O)N2CCN(C3CCC(c4ccccc4)CC3)CC2)cc1OC (stereo unspecified)	420	-1.3% (inactive)	20.2% (inactive)	88.1	43.2% (inactive)	83.9	-0.436 (inactive)	-5.4e-05 (inactive)	0.00292 (inactive)	7.44% (inactive)	17.6% (inactive)
O=c1[nH]c(SCc2ccc(F)cc2)nc2c1cnn2-c1ccc(F)cc1	652	-31% (inactive)	-8.4% (inactive)	95.8	-0.1% (inactive)	110	-0.57 (inactive)	1e-05 (inactive)	0.00683 (inactive)	-21.2% (inactive)	-12.1% (inactive)
CCOC(=O)c1ccc2nc(C)c3c(c2c1)OC(C)C3 (stereo unspecified)	308	-13% (inactive)	1.1% (inactive)	94.2	9% (inactive)	122	-0.349 (inactive)	1.7e-05 (inactive)	0.00348 (inactive)	-5.44% (inactive)	20.2% (inactive)
C=CCNC(=O)CSc1nc2sc(C)c(C)c2c(=O)[nH]1	590	-3.4% (inactive)	13.2% (inactive)	91.2	5.1% (inactive)	112	-0.556 (inactive)	-3.3e-05 (inactive)	0.00731 (inactive)	9.71% (inactive)	21.7% (inactive)
CSc1nc2ccccc2c(=O)n1N	618	7.8% (inactive)	12.4% (inactive)	90.5	28.4% (inactive)	84.2	-0.404 (inactive)	-1.3e-05 (inactive)	0.00832 (inactive)	13% (inactive)	19% (inactive)
Cc1cc(NC(=O)CCCN2C(=O)c3cccnc3C2=O)no1	429	5.6% (inactive)	17.7% (inactive)	100	-64.2% (inactive)	79.6	-0.459 (inactive)	1.6e-05 (inactive)	0.00763 (inactive)	-4.41% (inactive)	13.4% (inactive)
COCCNC(=O)CC(NS(=O)(=O)c1ccc(NC(C)=O)cc1)C(C)C (stereo unspecified)	435	6.5% (inactive)	-1.2% (inactive)	105	-122% (inactive)	107	-0.397 (inactive)	-7.5e-05 (inactive)	0.00454 (inactive)	8.34% (inactive)	25.9% (inactive)
COc1ccc(N2CCN(C(=O)COc3ccc4ccccc4c3)CC2)cc1	737	7.3% (inactive)	7.5% (inactive)	93.8	-29.6% (inactive)	111	-0.468 (inactive)	-5.8e-05 (inactive)	0.00617 (inactive)	4.32% (inactive)	10.9% (inactive)
CS(=O)(=O)N1CCCC(C(=O)NCCCN2CCC(Cc3ccccc3)CC2)C1 (stereo unspecified)	679	-2% (inactive)	15.3% (inactive)	89.6	-139% (inactive)	111	-0.602 (inactive)	2e-05 (inactive)	0.00628 (inactive)	-7.21% (inactive)	-4.47% (inactive)
COc1cccc(C2C3=C(N=C4SCC(=O)N42)c2ccccc2CC3)c1OC (stereo unspecified)	680	1.6% (inactive)	-10.8% (inactive)	107	-15.3% (inactive)	98.5	-0.442 (inactive)	4.1e-05 (inactive)	0.00306 (inactive)	-0.493% (inactive)	29.3% (inactive)
O=C(Nc1ccccc1N1CCN(c2ccc(F)cc2)CC1)c1ccccc1	423	7.6% (inactive)	-1% (inactive)	104	-122% (inactive)	134	-0.44 (inactive)	-3.4e-05 (inactive)	0.00515 (inactive)	14% (inactive)	21.1% (inactive)
Cc1ccc(N=Cc2ccc[nH]2)c(O)c1	438	4.9% (inactive)	18.3% (inactive)	108	7% (inactive)	112	-0.373 (inactive)	-2.1e-06 (inactive)	0.0076 (inactive)	-10% (inactive)	-22.4% (inactive)
CCOC(=O)c1cnc2c(OC)cccc2c1N1CCN(c2ccc(OC)cc2)CC1	158	-4.9% (inactive)	16.9% (inactive)	72.9	2.9% (inactive)	80.4	-0.577 (inactive)	-4.5e-05 (inactive)	0.00543 (inactive)	19.3% (inactive)	24.8% (inactive)
Cc1cnn(Cc2ccccc2)c1N	638	2.3% (inactive)	-4.6% (inactive)	105	25.6% (inactive)	100	-0.6 (inactive)	-3.5e-05 (inactive)	0.00669 (inactive)	14.7% (inactive)	21.3% (inactive)
CCOc1ccc(N2CC(C(=O)Nc3ccccc3OC)CC2=O)cc1 (stereo unspecified)	663	-3.4% (inactive)	-8.5% (inactive)	89	-21.8% (inactive)	126	-0.404 (inactive)	2.8e-05 (inactive)	0.00536 (inactive)	5.76% (inactive)	-2.71% (inactive)
COC(=O)C(CCCCNC(=O)OCc1ccccc1)NC(=O)CN (stereo unspecified) (H-Gly-[ξK](Cbz)-OMe)	529	-6.5% (inactive)	11.4% (inactive)	104	-14% (inactive)	71.3	-0.623 (inactive)	-2.9e-05 (inactive)	0.00756 (inactive)	4.8% (inactive)	6.56% (inactive)
CCc1cccc(NC(=O)C2CCCN(S(=O)(=O)c3c(C)[nH]c(=O)[nH]c3=O)C2)c1 (stereo unspecified)	325	-10.3% (inactive)	0.8% (inactive)	106	-57.4% (inactive)	104	-0.405 (inactive)	-3.6e-05 (inactive)	0.0033 (inactive)	9.85% (inactive)	23.9% (inactive)
O=C(Nc1ccccc1C(=O)N1CCOCC1)C1CCC(=O)N1C1CCCC1 (stereo unspecified)	229	14.7% (inactive)	8.7% (inactive)	79.1	-48.2% (inactive)	110	-0.425 (inactive)	-4.5e-05 (inactive)	0.00481 (inactive)	4.86% (inactive)	7.23% (inactive)
COc1cc2c(=O)nc3n(c2cc1OC)C(c1ccccc1)N=C(N)N3 (stereo unspecified)	398	-11.9% (inactive)	17.7% (inactive)	86.3	0.3% (inactive)	98.2	-0.312 (inactive)	-2.8e-05 (inactive)	0.00451 (inactive)	17.6% (inactive)	23.9% (inactive)
Cc1[nH]c(C(=O)N2CCCCC2)c(C)c1C(=O)NC1CCCCC1	425	0.5% (inactive)	6.3% (inactive)	97.4	-49.8% (inactive)	123	-0.528 (inactive)	2.6e-05 (inactive)	0.00631 (inactive)	5.02% (inactive)	4.54% (inactive)
